Common to all, as to experiment: NCI-60 one-dose screen, 48 h (100 = growth as untreated, 0 = no growth, -100 = all killed)
The test system of one experiment is K-562 leukemia. The conditions noted are these: 10 µM unless noted.
The subject of the next experiment is MALME-3M melanoma. The note with it: 10 µM unless noted.
Another experiment relates to MDA-MB-231 breast. The note with it: 10 µM unless noted.
In the next experiment the test system is RXF 393 renal. The conditions noted are these: 10 µM unless noted.
Another experiment relates to SF-268 CNS. The note with it: 10 µM unless noted.
Another experiment concerns SF-295 CNS. The conditions noted are these: 10 µM unless noted.
In another experiment the test system is SF-539 CNS. The note with it: 10 µM unless noted.
Another experiment has as its system UACC-257 melanoma. The note with it: 10 µM unless noted.
Another experiment deals with M14 melanoma. The note with it: 10 µM unless noted.
Another experiment concerns HCT-15 colon. The conditions noted are these: 10 µM unless noted.
Another experiment has as its system HT29 colon. The conditions noted are these: 10 µM unless noted.
The subject of another experiment is SNB-75 CNS. The note with it: 10 µM unless noted.
For the next experiment, the system named is SNB-19 CNS. The conditions noted are these: 10 µM unless noted.
In a further experiment the test system is U251 CNS. The conditions noted are these: 10 µM unless noted.
The next experiment has as its system PC-3 prostate. The note with it: 10 µM unless noted.
For the next experiment, the system named is SK-MEL-5 melanoma. The note with it: 10 µM unless noted.
Another experiment concerns UACC-62 melanoma. The note with it: 10 µM unless noted.
The test system of the next experiment is LOX IMVI melanoma. The conditions noted are these: 10 µM unless noted.
Another experiment deals with SK-MEL-28 melanoma. The note with it: 10 µM.
The test system of a further experiment is SK-MEL-2 melanoma. The note with it: 10 µM unless noted.

SMILES strings stand for the structures. The panel holds about 83,000 compounds, 20% with a hit somewhere; the sample as a whole holds those more often.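 Negative percent growth values reflect cell death: -40 means 40% of the cells present at the start died, and -100 means all died.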 Values without a mark were called inactive. Active and inactive are the calls of the source. The calls were made as follows: active = growth percent below 10; inactive = the rest.

With `CCOC(=O)c1cc2c(n1Cc1ccccc1)-c1oncc1CCC2`, the growth is 24.1% in the experiment on K-562 leukemia; 39.2% in the experiment with MALME-3M melanoma; 74.4% in the experiment with MDA-MB-231 breast; 84.6% in the experiment on RXF 393 renal; 88.7% in the experiment on SF-268 CNS; 98.2% in the experiment with SF-295 CNS. The growth with SF-539 CNS was 83.3%; in the experiment with UACC-257 melanoma, 82.5%; in the experiment on M14 melanoma, 68%; in the experiment on HCT-15 colon it was 45.7%; in the experiment with HT29 colon, 37.7%; with SNB-75 CNS it was 75.6%. Also, the growth was 88.1% in the experiment with SNB-19 CNS; 85.8% in the experiment with U251 CNS; 80.6% in the experiment with PC-3 prostate; 66.6% with SK-MEL-5 melanoma; 51.8% with UACC-62 melanoma; 79.4% in the experiment with LOX IMVI melanoma. In addition, the results for the growth in the experiment on SK-MEL-28 melanoma and in the experiment on SK-MEL-2 melanoma were 67% and 83.5%, respectively.
As to `COC(=O)c1c2c(c(C)[n+]([O-])c1C)C(=O)C(NCc1ccc(Br)cc1)=CC2=O`, the growth in the experiment on K-562 leukemia is 32%; in the experiment with MALME-3M melanoma it was -70.1% (active); with MDA-MB-231 breast, 4.21% (active); in the experiment on RXF 393 renal it was 41.4%; in the experiment with SF-268 CNS it was 16.2%; in the experiment with SF-295 CNS, 19.3%. In addition, the growth in the experiment with SF-539 CNS is 8.36% (active); in the experiment with UACC-257 melanoma, -52.3% (active); with M14 melanoma, 4.19% (active); with HCT-15 colon it was 7.94% (active); in the experiment on HT29 colon it was 9.96% (active); with SNB-75 CNS it was 84.5%. The growth with SNB-19 CNS is 19%; in the experiment on U251 CNS, 9.45% (active); in the experiment with PC-3 prostate, 27.6%; with SK-MEL-5 melanoma, -93.1% (active); in the experiment with LOX IMVI melanoma, 16.9%; with SK-MEL-28 melanoma, 65.3%. In addition, in the experiment on SK-MEL-2 melanoma, the growth is 47.1%.
On to `NCCNc1nc2ccc(F)cc2c2c(=O)c3cc(F)ccc3sc12`, for which the growth with K-562 leukemia is -44.2% (active); with MALME-3M melanoma it was 99%; in the experiment with MDA-MB-231 breast it was 6.98% (active); with RXF 393 renal it was 52.3%; in the experiment with SF-268 CNS, 48.9%; with SF-295 CNS, 82.3%. The growth in the experiment on SF-539 CNS was 73.6%; in the experiment on UACC-257 melanoma it was 79.4%; with M14 melanoma it was 15.7%; in the experiment with HCT-15 colon it was 20.9%; in the experiment on HT29 colon it was -39.5% (active); with SNB-75 CNS it was 39.9%. For the same molecule, the growth in the experiment on SNB-19 CNS is 64.6%; in the experiment with U251 CNS, 24.1%; in the experiment with PC-3 prostate, 45%; in the experiment with UACC-62 melanoma, 84.2%; with LOX IMVI melanoma, -90.8% (active); in the experiment with SK-MEL-28 melanoma it was 91%. Also, the growth with SK-MEL-2 melanoma is 91.5%.
For the molecule `O=C(CCc1nnc2sc(-c3ccc(Cl)cc3Cl)nn12)c1nc2ncccc2[nH]1`, the growth is 6.32% (active) in the experiment with K-562 leukemia; -47.6% (active) with MALME-3M melanoma; -43.5% (active) in the experiment with MDA-MB-231 breast; -93.1% (active) with RXF 393 renal; 36.9% in the experiment with SF-268 CNS; -56.8% (active) with SF-295 CNS. In addition, the growth in the experiment with SF-539 CNS is -21% (active); with UACC-257 melanoma, -25.3% (active); with M14 melanoma it was -14.2% (active); in the experiment on HCT-15 colon, -40.2% (active); with HT29 colon, -13% (active); in the experiment with SNB-75 CNS, 35.3%. Further, the growth in the experiment with SNB-19 CNS was 26.9%; in the experiment on U251 CNS, -74.2% (active); in the experiment on PC-3 prostate it was -38.6% (active); in the experiment with UACC-62 melanoma it was -36.6% (active); in the experiment on LOX IMVI melanoma, -88.3% (active); with SK-MEL-28 melanoma, -9.94% (active).
On to `O=C1Nc2ccccc2/C1=C/c1cccs1`, for which the growth in the experiment with K-562 leukemia was 114%; in the experiment on MALME-3M melanoma it was 93.6%; in the experiment on MDA-MB-231 breast, 94.5%; in the experiment on RXF 393 renal, 97.9%; in the experiment on SF-268 CNS, 94.1%; in the experiment with SF-295 CNS it was 101%. Further, the growth in the experiment on SF-539 CNS is 86.7%; in the experiment on UACC-257 melanoma it was 100%; in the experiment on M14 melanoma, 97.3%; in the experiment with HCT-15 colon it was 78.8%; in the experiment on HT29 colon, 110%; in the experiment on SNB-75 CNS, 103%. In addition, the growth in the experiment with SNB-19 CNS was 83.2%; in the experiment with U251 CNS it was 83.2%; in the experiment on PC-3 prostate, 92.3%; in the experiment with SK-MEL-5 melanoma, 85.9%; in the experiment with LOX IMVI melanoma, 93%; in the experiment on SK-MEL-28 melanoma, 102%. For the same molecule, the growth in the experiment with SK-MEL-2 melanoma is 110%.
For the molecule `CN1CCN(Cc2ccc(NC(=O)c3cncc(C#Cc4nc(N)nc5[nH]ncc45)c3)cc2C(F)(F)F)CC1`, the growth in the experiment on K-562 leukemia was 4.75% (active); in the experiment with MALME-3M melanoma, 68.6%; in the experiment on MDA-MB-231 breast it was 100%; with RXF 393 renal it was 79.2%; in the experiment on SF-268 CNS, 102%; in the experiment on SF-295 CNS, 108%. Moreover, the growth was 104% with SF-539 CNS; 83.1% in the experiment with UACC-257 melanoma; 89.4% in the experiment on M14 melanoma; 97.8% in the experiment with HCT-15 colon; 55.3% in the experiment with HT29 colon; 85% in the experiment on SNB-75 CNS. For the same molecule, the growth in the experiment on SNB-19 CNS is 108%; with U251 CNS, 107%; with PC-3 prostate it was 108%; with SK-MEL-5 melanoma, 90.2%; in the experiment on LOX IMVI melanoma it was 88.1%; in the experiment on SK-MEL-28 melanoma, 94.3%. For the same molecule, the growth in the experiment with SK-MEL-2 melanoma is 92.4%.
`CCC1=C[C@]2(C3CC(=O)N(c4ccccc4)C3=O)CC(C(C)(C)C)C[C@@H]2[C@@H]2C(=O)N(c3ccccc3)C(=O)[C@H]12` (some centres not stated): the growth in the experiment on K-562 leukemia is 83.7%; in the experiment with MALME-3M melanoma, 91.5%; in the experiment with MDA-MB-231 breast, 81.4%; in the experiment with RXF 393 renal, 87.3%; with SF-268 CNS, 78.5%; in the experiment with SF-295 CNS, 93.6%. Further, the growth in the experiment with SF-539 CNS is 95.3%; in the experiment with UACC-257 melanoma, 57.1%; in the experiment with M14 melanoma, 83.7%; in the experiment on HCT-15 colon, 87.7%; in the experiment on HT29 colon it was 74.3%; in the experiment with SNB-75 CNS, 66.3%. In addition, the growth in the experiment with SNB-19 CNS is 86.2%; in the experiment with U251 CNS, 79.1%; with PC-3 prostate, 56.7%; in the experiment with SK-MEL-5 melanoma, 92.1%; in the experiment with LOX IMVI melanoma it was 93.1%; with SK-MEL-28 melanoma, 92.6%. Moreover, in the experiment with SK-MEL-2 melanoma, the growth was 82.8%.
With `CCCCN1CCN(c2ccc3nc(-c4ccc5nc(-c6ccc(C(F)(F)F)cc6)[nH]c5c4)[nH]c3c2)CC1`, the growth in the experiment on K-562 leukemia is -65.8% (active); with MALME-3M melanoma, -74.2% (active); in the experiment on MDA-MB-231 breast, -88.9% (active); in the experiment on RXF 393 renal, -82% (active); in the experiment on SF-268 CNS it was -71.8% (active); with SF-295 CNS it was -84% (active). In addition, the growth in the experiment with SF-539 CNS was -92.8% (active); with UACC-257 melanoma, -16.2% (active); in the experiment with M14 melanoma, -63.5% (active); in the experiment on HCT-15 colon it was -79% (active); in the experiment on HT29 colon, -49.5% (active); in the experiment on SNB-75 CNS it was -93.6% (active). For the same molecule, the growth in the experiment with SNB-19 CNS was -91.4% (active); in the experiment with U251 CNS, -86.6% (active); with PC-3 prostate it was -77% (active); in the experiment with SK-MEL-5 melanoma, 10.8%; in the experiment on LOX IMVI melanoma, -89.5% (active); in the experiment on SK-MEL-28 melanoma it was -88.3% (active). In the experiment with SK-MEL-2 melanoma, the growth is -47.5% (active).

(Values after PubChem BioAssay (NCI).)
